The whole screen tested about 48,000 compounds, of which about 13,000 (27%) showed an effect of 50% or more. The list shows a part of the results.
What follows are molecules tested on Wolbachia pipientis (assay: Anti-Wolbachia Cell-Based Screen). Conditions: 5 µM.
Type: functional
Design: scale not given: in the data most compounds retested in dose-response had high values

Compound | Percent Effect
Cn1ncc2c(NCCn3cccc3)nc(C3CCCC3)nc21 | 12.23%
CCC(C)(C)n1nnnc1C(c1cccs1)N1CCc2ccccc21 (stereo unspecified) | 114.5%
CC(C)CCN1N=C(C(=O)N2CCCCCC2)S(=O)(=O)c2ccccc21 | 20.76%
O=C(CCn1cnnn1)N1CCCC(CO)(CCCc2ccccc2)C1 (stereo unspecified) | 2.487%
COc1ccc([C@@H]2NC(=O)N[C@H]3OCCC[C@H]32)cc1 | 92.15%
CC(C)C(O)C(C)(C)CNC(=O)NCc1ccc(-n2cncn2)cc1 (stereo unspecified) | -5.14%
NC(=O)CN1CCC(NC(=O)COc2ccc(Cl)c(Cl)c2)CC1 | 99.17%
CC(C)C(=O)N1CCCc2c(cnn2-c2ccccc2)C1 | 142.7%
COc1cccc(-n2c(SCC(=O)O)nnc2-c2cn[nH]c2)c1 | 1.781%
O=S(=O)(NCCc1c[nH]c2cc(F)ccc12)C1CCOC1 (stereo unspecified) | 22.23%
CCC(CO)N(Cc1ccco1)C(=O)c1ccccc1SC (stereo unspecified) | -1.914%
CC(C)Nc1nc(O)cc(C(C)n2ncc3ccccc3c2=O)n1 (stereo unspecified) | 144.2%
CN(C)c1cc(CNC(=O)c2cccnc2O)ccn1 | 123.9%
CCCN(C)CC1CCN(c2ncc(Br)cn2)C1 (stereo unspecified) | -2.862%
N#Cc1cc(NC(=O)C2CC=CC2)ccc1N1CCC(O)CC1 | -4.254%
CN1CCCC(c2cccc(Cc3ccccc3Cl)n2)C1 (stereo unspecified) | -5.601%
Cc1cccc(C(=O)N2CCC(C(=O)c3cc(F)ccc3F)CC2)n1 | 159.7%
CCC[C@H]1CN(S(=O)(=O)c2c(C)noc2C)C[C@@H]1N | -20.84%
Cc1nnc(C[C@@H]2COC[C@H]3CN(C(=O)C4=CCCC4)C[C@@H]23)o1 | -9.93%
Nc1cc(-c2c[nH]nc2C2CCCN2CCCc2ccccc2)ccn1 (stereo unspecified) | 114.8%
COC(=O)C(C)(C)NC(=O)c1cc(COc2ccccc2OC)[nH]n1 | -6.385%
CCc1oc(C(=O)OC)cc1Cn1cccc(C(F)(F)F)c1=O | 2.78%
COc1ccc(S(=O)(=O)NC(=O)COC2CCCCC2)cc1 | 100.4%
O=C(Cc1ccc(CO)cc1)N1CCN(c2ccccc2Cl)C(=O)C1 | -19.49%
Cn1c(=O)ccn(CC(=O)Nc2cccnc2)c1=O | 18.35%
Cc1c(F)cccc1CN1CCn2nc(CNC(=O)N(C)C)cc2C1 | 9.061%

Compound | Percent Effect
CC1(C)CC(CN2CCC3(CCC(=O)N(C4CCC4)C3)CC2)CCO1 (stereo unspecified) | -1.352%
O=C(CCc1cscn1)NS(=O)(=O)c1ccc2c(c1)CCC2 | 0.3885%
Cc1occc1C(=O)N1CCc2ncnc(C3CCOC3)c2CC1 (stereo unspecified) | -5.799%
CS(=O)(=O)NCC1CCCN(Cc2ccc(F)c3cccnc23)C1 (stereo unspecified) | -1.722%
CC(C)(C)C(=O)NCCC(=O)NS(=O)(=O)c1ccc2c(c1)OCCO2 | -7.979%
CCNC(=O)N1CCC(NC(=O)NCCc2cc(F)cc(F)c2)C1 (stereo unspecified) | -1.465%
Cc1cc(CNC(=O)COc2ccccc2F)c(C)o1 | 7.15%
O=S(=O)(Cc1ccccc1Cl)NCCCN1CCCC1 | -15.99%
CCC1COCCN1C(=O)CNC(=O)c1ccsc1 (stereo unspecified) | -5.336%
Cn1cccc1CN1CCc2ncnc(-c3cccnc3)c2CC1 | 88.44%
N#Cc1cccc(CS(=O)(=O)NCC(O)Cc2ccccc2)c1 (stereo unspecified) | -5.845%
O=C(Nc1cccnc1)C1CCN(c2cc(-n3ccnc3)ncn2)CC1 | 4.084%
Cc1cc(C(=O)N2CCCC(Cn3cc(C4CC4)nn3)C2)nc(C)n1 (stereo unspecified) | -17.66%
Cc1ccc(N2CCCN(C(=O)C(C)OCC3CC3)CC2)nn1 (stereo unspecified) | -0.6%
c1cc(-c2nccn2CCc2nc3c(s2)CCC3)ccn1 | 7.441%
N#Cc1ccc(CNC(=O)NC2CCN(CC(F)F)CC2)cc1 | 3.671%
CN1CCN(c2cc(CNCc3cccc4c3OCO4)ccn2)CC1 | 11.73%
CN(Cc1ccco1)C(=O)CN1CCCC1Cn1cncn1 (stereo unspecified) | 107%
CCN(Cc1ccc(Cl)s1)S(=O)(=O)CCOC | -12.02%
c1ccc2oc(CN3CCOC(Cn4cccn4)C3)nc2c1 (stereo unspecified) | 90.04%
COc1ccc(CNC[C@H]2COCc3nc4cc(F)ccc4n32)cc1 | -1.545%
Cc1nc2cc(O)nn2c(C)c1CCC(=O)NCCCC(C)C | 90.92%
O=C(O)C(F)(F)F.O=C(c1ccco1)N1CCCC2(CN(Cc3cccs3)CCO2)C1 (stereo unspecified) | 7.002%
N#Cc1csc(CN(CC(=O)N2CCCC2)CC2CCCO2)c1 (stereo unspecified) | 4.573%
Cc1nsc(NCc2ccc(S(=O)(=O)N(C)C(C)C)cc2)n1 | 22.68%

Reference: ChEMBL document CHEMBL3988442, “University of Dundee, Small-Polar-MMV Screening Library” (2021)
